# In publication PMC4336329 (PLoS ONE, 2015):
# The campaign covered roughly 310,000 compounds. About 14,000 (4.5%) showed an effect of 50% or more. The effect is printed as a negative number. The entries come from a sample that favours strong results as a whole.
# Target: human ether-à-go-go-related gene (hERG) potassium channel (human, UniProt Q12809)
# Assay: primary screen, population patch clamp on CHO cells stably expressing hERG; higher = less effect of the substance
# 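Note: peak tail current of the secondary pulse compared with the same well before compound.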
# Sequence of human ether-à-go-go-related gene (hERG) potassium channel (Q12809 whole entry, looked up): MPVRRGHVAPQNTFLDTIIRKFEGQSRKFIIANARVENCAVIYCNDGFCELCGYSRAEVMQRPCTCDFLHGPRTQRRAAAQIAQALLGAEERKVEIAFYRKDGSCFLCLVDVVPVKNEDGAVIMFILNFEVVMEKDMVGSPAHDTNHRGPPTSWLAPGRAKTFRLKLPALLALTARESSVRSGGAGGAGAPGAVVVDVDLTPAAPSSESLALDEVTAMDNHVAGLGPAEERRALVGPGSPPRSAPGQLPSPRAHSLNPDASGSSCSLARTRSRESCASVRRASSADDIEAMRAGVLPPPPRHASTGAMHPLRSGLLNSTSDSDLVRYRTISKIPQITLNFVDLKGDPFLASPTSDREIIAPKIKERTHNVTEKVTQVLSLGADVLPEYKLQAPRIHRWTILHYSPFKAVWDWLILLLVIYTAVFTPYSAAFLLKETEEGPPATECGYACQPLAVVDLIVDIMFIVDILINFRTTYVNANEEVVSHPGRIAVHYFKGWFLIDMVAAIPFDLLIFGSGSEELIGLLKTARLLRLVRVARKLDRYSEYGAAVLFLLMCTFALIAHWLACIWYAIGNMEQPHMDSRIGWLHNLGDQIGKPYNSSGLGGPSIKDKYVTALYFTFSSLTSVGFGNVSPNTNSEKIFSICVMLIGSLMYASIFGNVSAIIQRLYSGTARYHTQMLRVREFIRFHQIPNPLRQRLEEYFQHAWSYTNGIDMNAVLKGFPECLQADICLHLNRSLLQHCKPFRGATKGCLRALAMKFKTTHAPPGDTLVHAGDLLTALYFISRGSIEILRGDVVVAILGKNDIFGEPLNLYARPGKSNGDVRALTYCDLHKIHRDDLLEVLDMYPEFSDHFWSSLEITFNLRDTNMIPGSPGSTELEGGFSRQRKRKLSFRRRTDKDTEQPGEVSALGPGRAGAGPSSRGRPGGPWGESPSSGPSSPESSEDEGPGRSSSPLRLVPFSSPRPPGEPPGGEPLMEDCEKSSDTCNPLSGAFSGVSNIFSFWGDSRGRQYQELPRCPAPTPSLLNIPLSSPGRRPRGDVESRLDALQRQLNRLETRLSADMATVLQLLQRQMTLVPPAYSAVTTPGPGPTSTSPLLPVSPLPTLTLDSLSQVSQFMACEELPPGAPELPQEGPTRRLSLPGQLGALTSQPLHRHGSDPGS
row,Compound,"hERG current change (%, negative = inhibition) at 10uM"
1,O=C(c1ccc2c(c1)N(Cc1ccccc1)CCS2)N1CCOCC1,-29.7%
2,Cc1ccc(C)c(CN2CCC(CNC(=O)Nc3ccc(C)c(C)c3)CC2)c1,-74.3%
3,COC(=O)Cc1ccc(O)c(N)c1,9.82%
4,CNCc1c(OCc2ccccc2F)ccc2ccccc12.Cl,-63.5%
5,OCCC1CN(Cc2ccc(-c3ccco3)cc2)CCN1Cc1ccsc1 (stereo not shown),-53.8%
6,Cc1cc2nc(C)n(CCCNC(=O)Nc3ccc(F)cc3)c2cc1C,-49.9%
7,CCC1CCCCN1CCCNC(=O)Cn1ncc2c([nH]c3ccc(C)cc32)c1=O (stereo not shown),-6.66%
8,COc1cc2cc(CN(CCc3cccc(C)c3)C(=S)NCCCN3CCOCC3)c(=O)[nH]c2cc1OC,-66.9%
9,CC(=O)N1CCN(c2ccccc2NC(=O)COc2ccc(Br)cc2)CC1,-9.2%
10,CCOC(=O)C[C@H]1c2ccccc2S(=O)(=O)N1C1CC1,5.78%
11,C#CCN(C(=O)c1ccc(OC)c(OC2CCN(C(C)C)CC2)c1)C1CCCCC1,-46.4%
12,CCCN1CCN(CCCNC(=O)CCn2nc(-c3ccccc3)ccc2=O)CC1,-47.4%
13,Nc1nonc1-n1nnc(C(=O)N/N=C/c2cccc(Cl)c2)c1CN1CCCCCC1,18.4%
14,C/C(N)=C(/C#N)C(=O)COC(=O)C1CCN(C(=O)c2ccc(Cl)cc2)CC1,-14.3%
15,CC(C)c1ccc(NC(=O)CNCC(c2ccccc2)N(C)C)cc1 (stereo not shown),-27.6%
16,O=C(c1ccccc1)N1CCC(O)(c2cccnc2)CC1,16.1%
17,S=C1CCC(c2ccc(Cl)cc2)=NN1c1ccccc1,4.79%
18,COc1cccc(OCc2cc(C(=O)N3CCN(C4CCCCC4)C(=O)C3)no2)c1,-3.09%
19,Cc1ccsc1C(=O)NCC(C)(C)N1CCOCC1,-9.41%
20,O=C(CCC(=O)c1ccc(Oc2ccccc2)cc1)Nc1ccc(Cl)cc1Cl,5.46%
21,CC(=O)/C(N=Nc1nc2c([nH]1)c(=O)n(C)c(=O)n2C)=C(\C)O,13.2%
22,Cc1ccc(OCC(O)Cn2c(N3CCCCC3)nc3c2c(=O)[nH]c(=O)n3C)cc1 (stereo not shown),9.46%

row,Compound,"hERG current change (%, negative = inhibition) at 10uM"
1,CCN(CC)CCNC(=O)c1cc(Nc2ccc(OC)c(OC)c2)nc2ccccc12,-23.8%
2,Cn1c(CC(=O)NNC(=O)c2ccc(F)cc2F)nc2ccccc21,-7.56%
3,O=C(Nc1ccc(F)cc1)c1ccc(Br)c(S(=O)(=O)N2CCOCC2)c1,-58.8%
4,CC(=O)Cc1nsc(NC(=O)c2csc3c2CCCC3)n1,-8.24%
5,COc1ccc(C(CNS(=O)(=O)c2ccccc2)N2CCN(C)CC2)cc1 (stereo not shown),-35.7%
6,Cc1nc(SCC(=O)Nc2cccc(C(=O)O)c2)n[nH]1,24.9%
7,O=C(O)C(=O)O.O=[N+]([O-])c1cccc(OCCN2CCC(Cc3ccccc3)CC2)c1,-71.1%
8,CCc1ccc(NC(=O)COc2cccc(-n3cnnn3)c2)cc1,-68%
9,O=C(OC(C(=O)NCc1ccco1)c1ccc(Cl)cc1)c1cccs1 (stereo not shown),17.6%
10,COc1ccc(C(=O)N2CCN(CCc3ccccn3)CC2)cc1.Cl,-77.3%
11,COc1ccc(C2/C=C\CN(C(=O)c3ccccc3)[C@H](Cc3ccccc3)C(=O)N2Cc2ccc(F)cc2)cc1 (stereo partly shown),17%
12,CC12COC3(C(=O)Nc4ccc([N+](=O)[O-])cc4)CC1CCC32C (stereo not shown),-32.1%
13,O=C(Nc1nc(-c2ccccn2)cs1)c1ccc(Br)s1,7.34%
14,CCNc1nc(SCC(=O)Nc2ccc(Cl)c(Cl)c2)nc(N(C)C)n1,14.8%
15,O=C(CCCCn1c(=O)c2ccccc2n(Cc2ccc(F)cc2Cl)c1=O)NCc1ccco1,-5.07%
16,OC(CN1CCCCC1)Cn1c2ccccc2c2ccccc21 (stereo not shown),3.16%
17,Cl.OC(COc1ccccc1F)CN1CCC(Cc2ccccc2)CC1 (stereo not shown),-76.2%
18,Cc1c2cnn(CC(=O)NCCCN3CC(C)CC(C)C3)c(=O)c2c(C)n1Cc1ccc(Cl)cc1 (stereo not shown),-52.6%
19,CCCC(c1nnnn1Cc1ccc(OC)cc1)N1CCN(c2ccccc2OC)CC1 (stereo not shown),-8.59%
20,COc1ccc(-n2c(CNC(=O)c3cccs3)n[nH]c2=S)cc1,27.7%
21,O=C(c1ccco1)N1CCN(C(=S)Nc2ccc(F)cc2)CC1,-2.5%
22,COc1cccc(CN2CCN(CCCc3ccccc3)C(CCO)C2)c1OC (stereo not shown),-48.6%

row,Compound,"hERG current change (%, negative = inhibition) at 10uM"
1,CC(C)CC[n+]1ccccc1/C=C/c1ccc(N(C)C)cc1.[I-],-71.3%
2,CCOC(=O)C1CCCN(C(=O)c2ccc3c(c2)NC(=O)C(N2CCOCC2)S3)C1 (stereo not shown),19.7%
3,Cc1cc(C)n2nc(C(=O)N3CCN(c4ccc([N+](=O)[O-])cc4)CC3)nc2n1,-71.4%
4,COc1ccc(Cl)cc1NC(=O)CSc1nnc(C)c(=O)n1N,2.48%
5,CCOC(=O)c1ccc(NC(=O)c2nc[nH]c2C(=O)NCC(=O)OC(C)(C)C)cc1,19.5%
6,O=C(C1CCC(CNS(=O)(=O)c2ccccc2)CC1)N1CCCCC1 (stereo not shown),-1.89%
7,CCCCOc1cc(CC2CNC(=O)N2)ccc1OC (stereo not shown),-2.83%
8,Cc1cc(C)nc(/N=C(\N)N2CCCCCC2)n1,-3.86%
9,COc1ccc(CN2CCN(Cc3ccccc3C(F)(F)F)CC2)c(OC)c1.O=C(O)C(=O)O,-74.2%
10,COc1ccc(-c2nnc(SCC(=O)N(C)C3CCS(=O)(=O)C3)n2N)cc1OC (stereo not shown),19.8%
11,COc1ccc(OCc2cc(C(=O)N3CCN(C4CCCC4)CC3)no2)c(Cl)c1,-29.6%
12,CCNc1nc(NCC)nc(OCCOC(=O)Nc2ccccc2)n1,-0.811%
13,CCC(C)[C@H](NC(=O)C1CCN(C(=O)[C@H](Cc2ccccc2)NC(=O)OC(C)(C)C)CC1)C(=O)O (stereo partly shown),-1.42%
14,O=C(Cc1cccs1)Nc1cccc(C(=O)Nc2ccco2)c1,-37.9%
15,CCOc1cc(N2CCOCC2)c(OCC)cc1NC(=O)c1oc2ccccc2c1C,18.6%
16,COc1ccccc1N1CCN(C(=O)CSc2nc3ccccc3c(=O)n2CC2CCCO2)CC1 (stereo not shown),-67.6%
17,COc1cc2c(cc1OC)C(COc1ccc(F)cc1)N(C(C)=O)CC2 (stereo not shown),-11.9%
18,CC1CC2c3cccc(C(=O)O)c3C(=O)N2c2ccc(Cl)cc21 (stereo not shown),5.97%
19,COc1cccc(C2=CC(=O)C[C@H](c3ccc(F)cc3)C2)c1,-14.9%
20,CCN(CC)CCCNC(=O)c1cc(Nc2ccc(OC)cc2)nc2ccccc12,-53.8%
